# Test results: article PMC10812921, “Transcriptional Coactivator BOB1 (OBF1, OCA-B) Modulates the Specificity of DNA Recognition by the POU-Domain Factors OCT1 and OCT2 in a Monomeric Configuration”
# Columns and labels:
# [1] = molecular target: POU1 (OCT1 POU domain) (human, UniProt P14859 260-458); experiment: EMSA-SELEX-seq; no BOB1; 20 mM Tris-HCl pH 7.6, 140 mM NaCl, 10% glycerol, 0.5 mM EDTA, 0.05% Triton X-100, 0.1 mg/mL BSA, 0.1 mg/mL poly(dI-dC), 5 mM DTT, room temperature, 20 min; high values mean tight binding; details: protein: recombinant; dsDNA, one strand shown
# Chain of POU1 (OCT1 POU domain) (P14859 260-458): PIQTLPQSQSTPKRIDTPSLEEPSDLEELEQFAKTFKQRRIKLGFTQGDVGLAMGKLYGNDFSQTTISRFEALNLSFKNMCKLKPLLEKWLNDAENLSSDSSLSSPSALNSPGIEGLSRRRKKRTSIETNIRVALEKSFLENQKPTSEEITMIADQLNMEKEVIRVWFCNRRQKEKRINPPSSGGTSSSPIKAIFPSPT
# In short: (§1)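 In this selection, tagged POU-domain proteins from E. coli BL21, purified under denaturing conditions and renatured, were bound to a PCR-amplified double-stranded random 35-nt library with or without coactivator protein. Reactions held 30 ng protein, 300 ng library and, where used, 28 ng coactivator protein in 20 μL Tris–HCl pH 7.6 binding buffer for 20 min at RT. Complex bands were cut from native 6% PAGE, eluted and PCR-amplified over four rounds, then Illumina-sequenced, and binding preference is the percentage of sequenced 8-mers matching a motif pattern.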
# [2] = molecular target: T1, POU2 (OCT2 POU domain) (human, UniProt P09086 175-386); experiment: as above; details: protein: recombinant; dsDNA, one strand shown
# T1 sequence: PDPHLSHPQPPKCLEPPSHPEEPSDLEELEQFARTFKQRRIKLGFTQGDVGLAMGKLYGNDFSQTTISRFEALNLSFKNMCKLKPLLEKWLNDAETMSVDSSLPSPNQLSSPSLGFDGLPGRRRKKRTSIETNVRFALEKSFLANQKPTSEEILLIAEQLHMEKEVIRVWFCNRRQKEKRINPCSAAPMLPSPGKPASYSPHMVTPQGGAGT
# In short: as §1
# [3] = molecular target: POU1 (OCT1 POU domain);BOB1 (OBF1, OCA-B) (human;human, UniProt P14859;Q16633 260-458;1-256, |); experiment: EMSA-SELEX-seq; with BOB1 (ternary complex band); 20 mM Tris-HCl pH 7.6, 140 mM NaCl, 10% glycerol, 0.5 mM EDTA, 0.05% Triton X-100, 0.1 mg/mL BSA, 0.1 mg/mL poly(dI-dC), 5 mM DTT, room temperature, 20 min; high values mean tight binding; details: protein: recombinant;recombinant; copies: 1;1; dsDNA, one strand shown
# In short: as §1
# [4] = molecular target: T2, POU2 (OCT2 POU domain);BOB1 (OBF1, OCA-B) (human;human, UniProt P09086;Q16633 175-386;1-256, |); experiment: as above; details: protein: recombinant;recombinant; copies: 1;1; dsDNA, one strand shown
# T2 sequence 1: T1 sequence
# T2 sequence 2: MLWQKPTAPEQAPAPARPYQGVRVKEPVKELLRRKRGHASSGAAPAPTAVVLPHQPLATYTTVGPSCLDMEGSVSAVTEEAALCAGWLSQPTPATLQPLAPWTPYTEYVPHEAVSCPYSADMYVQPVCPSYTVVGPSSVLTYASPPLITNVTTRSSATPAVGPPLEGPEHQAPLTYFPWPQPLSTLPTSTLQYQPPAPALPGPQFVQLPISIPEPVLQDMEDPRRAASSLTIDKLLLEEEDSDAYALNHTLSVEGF
# In short: as §1
Sequence,binding signal [1],binding signal [2],binding signal [3],binding signal [4]
AGGTCAAG,0.0297 % of ANNNNAAN 8-mers,0.042 % of ANNNNAAN 8-mers,0.0277 % of ANNNNAAN 8-mers,0.0289 % of ANNNNAAN 8-mers
ATTATAAG,0.121 % of ANNNNAAN 8-mers,0.163 % of ANNNNAAN 8-mers,0.0843 % of ANNNNAAN 8-mers,0.0966 % of ANNNNAAN 8-mers
ACCACAAA,0.0141 % of ANNNNAAN 8-mers,0.0196 % of ANNNNAAN 8-mers,0.014 % of ANNNNAAN 8-mers,0.0198 % of ANNNNAAN 8-mers
ATCGAAAA,0.0511 % of ANNNNAAN 8-mers,0.0564 % of ANNNNAAN 8-mers,0.0441 % of ANNNNAAN 8-mers,0.0454 % of ANNNNAAN 8-mers
AGACAAAC,0.0313 % of ANNNNAAN 8-mers,0.0265 % of ANNNNAAN 8-mers,0.0414 % of ANNNNAAN 8-mers,0.0322 % of ANNNNAAN 8-mers
AATAAAAG,0.106 % of ANNNNAAN 8-mers,0.121 % of ANNNNAAN 8-mers,0.118 % of ANNNNAAN 8-mers,0.101 % of ANNNNAAN 8-mers
ACTAAAAA,0.0439 % of ANNNNAAN 8-mers,0.0409 % of ANNNNAAN 8-mers,0.0468 % of ANNNNAAN 8-mers,0.0388 % of ANNNNAAN 8-mers
AGCGCAAA,0.0263 % of ANNNNAAN 8-mers,0.0305 % of ANNNNAAN 8-mers,0.0324 % of ANNNNAAN 8-mers,0.0215 % of ANNNNAAN 8-mers
AACTGAAC,0.0179 % of ANNNNAAN 8-mers,0.019 % of ANNNNAAN 8-mers,0.0168 % of ANNNNAAN 8-mers,0.0182 % of ANNNNAAN 8-mers
AATTGAAA,0.113 % of ANNNNAAN 8-mers,0.131 % of ANNNNAAN 8-mers,0.114 % of ANNNNAAN 8-mers,0.0817 % of ANNNNAAN 8-mers
AGTTAAAG,0.0545 % of ANNNNAAN 8-mers,0.0564 % of ANNNNAAN 8-mers,0.064 % of ANNNNAAN 8-mers,0.0528 % of ANNNNAAN 8-mers
AGCGTAAC,0.0168 % of ANNNNAAN 8-mers,0.0207 % of ANNNNAAN 8-mers,0.0144 % of ANNNNAAN 8-mers,0.0149 % of ANNNNAAN 8-mers
ACACAAAC,0.0236 % of ANNNNAAN 8-mers,0.019 % of ANNNNAAN 8-mers,0.0398 % of ANNNNAAN 8-mers,0.0297 % of ANNNNAAN 8-mers
AGCGAAAA,0.0389 % of ANNNNAAN 8-mers,0.0386 % of ANNNNAAN 8-mers,0.0418 % of ANNNNAAN 8-mers,0.033 % of ANNNNAAN 8-mers
AACAAAAC,0.0587 % of ANNNNAAN 8-mers,0.0409 % of ANNNNAAN 8-mers,0.0987 % of ANNNNAAN 8-mers,0.0636 % of ANNNNAAN 8-mers
ATCAGAAA,0.0446 % of ANNNNAAN 8-mers,0.0529 % of ANNNNAAN 8-mers,0.0546 % of ANNNNAAN 8-mers,0.0438 % of ANNNNAAN 8-mers
AAAGAAAA,0.0988 % of ANNNNAAN 8-mers,0.0892 % of ANNNNAAN 8-mers,0.132 % of ANNNNAAN 8-mers,0.0693 % of ANNNNAAN 8-mers
ATAGTAAC,0.0282 % of ANNNNAAN 8-mers,0.0414 % of ANNNNAAN 8-mers,0.023 % of ANNNNAAN 8-mers,0.038 % of ANNNNAAN 8-mers
AAGCGAAT,0.0538 % of ANNNNAAN 8-mers,0.0541 % of ANNNNAAN 8-mers,0.0531 % of ANNNNAAN 8-mers,0.0429 % of ANNNNAAN 8-mers
ACGCCAAA,0.0133 % of ANNNNAAN 8-mers,0.0219 % of ANNNNAAN 8-mers,0.016 % of ANNNNAAN 8-mers,0.0223 % of ANNNNAAN 8-mers
ACAGAAAC,0.0278 % of ANNNNAAN 8-mers,0.0259 % of ANNNNAAN 8-mers,0.0269 % of ANNNNAAN 8-mers,0.0231 % of ANNNNAAN 8-mers
ATCGCAAC,0.0126 % of ANNNNAAN 8-mers,0.0173 % of ANNNNAAN 8-mers,0.014 % of ANNNNAAN 8-mers,0.0239 % of ANNNNAAN 8-mers
AAACAAAG,0.114 % of ANNNNAAN 8-mers,0.0742 % of ANNNNAAN 8-mers,0.165 % of ANNNNAAN 8-mers,0.0892 % of ANNNNAAN 8-mers
